PubChem BioAssay (EPA / NIEHS)
Calls of active or inactive are those of the source. The calls were made as follows: active = hit-call score of the fitted dose curve at least 0.9, where 1 is the maximum; inactive = score below 0.9.

Assays:
Settings in all cases: mRNA level, 48 h; actives raise or lower the signal
[1] = read-out: Early growth response protein 1 (EGR1) transcription factor, EGR1 (gene 1958); assay: LTEA_HepaRG_EGR1: Life Technologies and Expression Analysis (LTEA) Assay for Early growth response protein 1 (EGR1) transcription factor using HepaRG (AID 2283490)
Procedure, shortened: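 EGR1 transcript levels quantified by qRT-PCR (Fluidigm arrays) against three housekeeping genes after 48 h chemical exposure of HepaRG cells. Eight-point half-log series topping at 100 uM, 0.5% DMSO vehicle, analyzed for gain or loss.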

[2] = read-out: Ezrin (EZR), EZR (gene 7430); assay: LTEA_HepaRG_EZR: Life Technologies and Expression Analysis (LTEA) Assay for Ezrin (EZR) using HepaRG (AID 2283491)
Procedure, shortened: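 Read-out is EZR transcript level by qRT-PCR, normalized to three housekeeping genes and fitted bidirectionally against the DMSO control. Human HepaRG cells received test chemicals for 48 h at eight half-log concentrations up to 100 uM in 0.5% DMSO.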

CYP3A5 (gene 1577) = assay: LTEA_HepaRG_CYP3A5: Life Technologies and Expression Analysis (LTEA) Assay for CYP3A5 using HepaRG (AID 2283493)
Procedure, shortened: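 Readout was CYP3A5 mRNA by qRT-PCR. HepaRG cultures were exposed for 48 h in serum-free induction medium to chemicals at up to 100 uM, and responses were fitted in both directions relative to DMSO vehicle.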

[3] = read-out: Fatty Acid-Binding Protein 1 (FABP1), FABP1 (gene 2168); assay: LTEA_HepaRG_FABP1: Life Technologies and Expression Analysis (LTEA) Assay for Fatty Acid-Binding Protein 1 (FABP1) using HepaRG (AID 2283494)
Procedure, shortened: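 FABP1 expression by TaqMan qRT-PCR, normalised to three housekeeping genes, in HepaRG cells after 48 h chemical treatment. Eight-point half-log series topping at 100 uM in 0.5% DMSO, duplicates; gain or loss fitted relative to vehicle.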

[4] = read-out: Cytochrome P450 7A1 (Homo sapiens) (UniProt P22680); assay: LTEA_HepaRG_CYP7A1: Life Technologies and Expression Analysis (LTEA) Assay for Cytochrome P450 7A1 (CYP7A1) using HepaRG (AID 2283496)
Procedure, shortened: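 Using 0.5% DMSO as vehicle and baseline, chemicals were tested in duplicate over an 8-point range from 100 uM on HepaRG cells for 48 h; qRT-PCR signals were normalised to ACTB, GAPDH and POLR2A.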

[5] = read-out: Glutathione S-Transferase (GSTA2), GSTA2 (gene 2939); assay: LTEA_HepaRG_GSTA2: Life Technologies and Expression Analysis (LTEA) Assay for Glutathione S-Transferase (GSTA2) using HepaRG (AID 2283497)
Procedure, shortened: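 GSTA2 transcript levels came from Fluidigm TaqMan qRT-PCR normalized to three housekeeping genes, fitted in both directions against DMSO. HepaRG cultures received chemicals for 48 h in serum-free induction medium (0.5% DMSO), 8 half-log concentrations up to 100 uM, duplicate.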

[6] = read-out: Glutamate-cysteine ligase catalytic (GCLC), GCLC (gene 2729); assay: LTEA_HepaRG_GCLC: Life Technologies and Expression Analysis (LTEA) Assay for Glutamate-cysteine ligase catalytic (GCLC) using HepaRG (AID 2283498)
Procedure, shortened: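 Expression by TaqMan qRT-PCR, normalized to three housekeeping genes (ACTB, GAPDH, POLR2A), with up- or down-regulation fitted against DMSO. HepaRG cells dosed in duplicate for 48 h with 8 half-log concentrations up to 100 uM, vehicle 0.5% DMSO.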

[7] = read-out: growth arrest and DNA damage 45 (GADD45G), GADD45G (gene 10912); assay: LTEA_HepaRG_GADD45G: Life Technologies and Expression Analysis (LTEA) Assay for growth arrest and DNA damage 45 (GADD45G) using HepaRG (AID 2283499)
Procedure, shortened: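 Gain or loss of GADD45G mRNA, quantified by TaqMan qRT-PCR against three housekeeping genes, is fitted in both directions relative to 0.5% DMSO. Human HepaRG cultures receive test chemical for 48 h at up to 100 uM.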

[8] = read-out: Cytochrome P450 3A7 (Homo sapiens) (UniProt P24462); assay: LTEA_HepaRG_CYP3A7: Life Technologies and Expression Analysis (LTEA) Assay for CYP3A7 using HepaRG (AID 2283492)
Procedure, shortened: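 Human HepaRG liver cells, 48 h post-plating, switched to serum-free induction medium and exposed in duplicate for 48 h. Dosing: 100 uM top, half-log dilutions, 8 points, 0.5% DMSO vehicle. Read-out: CYP3A7 mRNA, gain or loss fitted against DMSO baseline.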

[9] = read-out: Cytochrome P450 4A22 (Homo sapiens) (UniProt Q5TCH4); assay: LTEA_HepaRG_CYP4A22: Life Technologies and Expression Analysis (LTEA) Assay for Cytochrome P450 4A22 (CYP4A22) using HepaRG (AID 2283495)
Procedure, shortened: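 Readout is CYP4A22 transcript induction or loss, quantified by qRT-PCR and normalized to ACTB, GAPDH and POLR2A. Human HepaRG cells receive test chemicals for 48 h at eight half-log concentrations from 100 uM in 0.5% DMSO.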

Measured: AC50

Cytochrome P450 3A7 (Homo sapiens), sequence (P24462 whole entry, looked up): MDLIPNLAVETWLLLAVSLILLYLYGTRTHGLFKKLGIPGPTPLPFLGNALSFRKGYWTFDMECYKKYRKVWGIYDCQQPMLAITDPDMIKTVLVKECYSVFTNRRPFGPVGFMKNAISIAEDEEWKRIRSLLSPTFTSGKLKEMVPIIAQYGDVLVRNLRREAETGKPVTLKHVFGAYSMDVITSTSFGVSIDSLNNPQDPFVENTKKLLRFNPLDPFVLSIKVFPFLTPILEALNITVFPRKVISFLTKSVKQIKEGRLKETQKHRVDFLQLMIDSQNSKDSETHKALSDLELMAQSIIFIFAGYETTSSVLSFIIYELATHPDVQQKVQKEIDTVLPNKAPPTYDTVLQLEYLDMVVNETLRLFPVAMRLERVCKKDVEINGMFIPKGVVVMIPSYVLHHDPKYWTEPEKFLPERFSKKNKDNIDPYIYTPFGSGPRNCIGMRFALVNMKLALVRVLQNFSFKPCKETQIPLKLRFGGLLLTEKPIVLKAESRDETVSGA

CC(C)=CC1C(C(=O)OCc2coc(Cc3ccccc3)c2)C1(C)C (centres undefined)
not listed: [8] | [9]
inactive: all other assays above

CS(=O)(=O)c1ccc(C(=O)C2C(=O)CCCC2=O)c([N+](=O)[O-])c1
not listed: [5] | [8] | [9]
inactive: all other assays above

CCOP(=O)(OCC)Oc1nc(Cl)c(Cl)cc1Cl
inactive: [2] | CYP3A5 (gene 1577)
active: [1] 83.4 µM | [3] 82.6 µM | [4] 83.8 µM | [6] 84.1 µM

N#Cc1c(Cl)cccc1Cl
not listed: [9]
inactive: all other assays above

CC1(C)C(C=C(Cl)Cl)C1C(=O)OC(C#N)c1cccc(Oc2ccccc2)c1 (centres undefined)
active: [4] 13.9 µM
not listed: [5] | [8]
inactive: all other assays above

C=C(C)CN(CC)c1c([N+](=O)[O-])cc(C(F)(F)F)cc1[N+](=O)[O-]
active: [3] 50 µM
not listed: [5] | [8] | [9]
inactive: all other assays above

CSC(=O)c1c(C(F)F)nc(C(F)(F)F)c(C(=O)SC)c1CC(C)C
active: [3] 9.87 µM | [9] 80.7 µM | [7] 65.3 µM
not listed: [5] | [8]
inactive: all other assays above

Cc1nc(N(C)C)nc(OC(=O)N(C)C)c1C
active: [8] 19.9 µM
inactive: all other assays above

CCCCOCN(C(=O)CCl)c1c(CC)cccc1CC
not listed: [2]
inactive: all other assays above

CC1(C)CCC(=Cc2ccc(Cl)cc2)C1(O)Cn1cncn1 (centres undefined)
inactive: [1] | [2] | CYP3A5 (gene 1577) | [6] | [7]
active: [3] 4.41 µM | [4] 4.96 µM

Cn1c(-c2ccccc2)cc(-c2ccccc2)[n+]1C
inactive: [1] | [2]
active: [8] 44.1 µM | CYP3A5 (gene 1577) 79 µM | [3] 21.9 µM | [4] 57.2 µM | [6] 82.3 µM | [7] 50 µM

CCNC(=O)NC(=O)C(C#N)=NOC
active: [6] 9.92 µM
not listed: [4] | [9]
inactive: all other assays above

CC1(C)CON(Cc2ccccc2Cl)C1=O
active: [8] 1.47 µM
inactive: all other assays above

CCCCC(O)(Cn1cncn1)c1ccc(Cl)cc1Cl (centres undefined)
inactive: [2] | CYP3A5 (gene 1577) | [6]
active: [1] 69.2 µM | [8] 89.4 µM | [3] 79.6 µM | [4] 89 µM | [7] 15.8 µM

COC(=O)N(C(=O)N1CO[C@@]2(C(=O)OC)Cc3cc(Cl)ccc3C2=N1)c1ccc(OC(F)(F)F)cc1
active: [8] 73.1 µM | [3] 40 µM | [4] 31.8 µM
not listed: [5] | [9]
inactive: all other assays above

C=CCOC(=O)C(C)(C)OC(=O)c1cc(-n2c(=O)cc(C(F)(F)F)n(C)c2=O)ccc1Cl
active: [8] 11 µM
not listed: [5] | [9]
inactive: all other assays above

CCOc1cc(C(C)(C)C)ccc1C1COC(c2c(F)cccc2F)=N1 (centres undefined)
active: [3] 6.69 µM | [9] 33 µM | [4] 26.9 µM
inactive: all other assays above
